{
  "source": "PubChem BioAssay (NCATS)",
  "key": {"[1]": {"test": "Viability qHTS for spleen associated tyrosine kinase inhibitor (SYKi) drug resistant MV4-11 cells (AID 1963824); also: nearly all actives have a fitted effect of over 35% in size; also: potency is read from the fitted curve at half-maximal effect", "conditions": "SYKi-resistant MV4-11 viability, CellTiter-Glo, 72 h; series mostly up to 45 µM", "method_in_brief": "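CellTiter-Glo luminescence, read 10 min after reagent addition, reports viability after a 72 hr compound exposure. Cells are an MV4-11 line made resistant to SYK inhibition, seeded at 500 per well onto compound-containing plates.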"}, "[2]": {"test": "Quantitative highthroughput screen to assess conditional lethalithy of NOMO1 cells grown in RPMI1640 with untreated serum (RPMI+s) (AID 1963876);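 also: 100% = DMSO wells and 0% = empty wells without cells; nearly all actives have a fitted effect of over 35% in size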", "conditions": "NOMO1 AML cells in RPMI+serum, CellTiter-Glo viability, 48 h; series mostly up to 45.8 µM", "method_in_brief": "(§1)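 Each medium arm—HPLM with 10% dialyzed FBS, or RPMI1640 with 5 mM glucose and 10% untreated or dialyzed FBS—was screened against an 11-point, 3-fold compound titration for 48 h at 37 °C, with CellTiter-Glo luminescence as endpoint.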"}, "[3]": {"test": "Quantitative highthroughput screen to assess conditional lethalithy of P12 Ichikawa cells grown in Human Plasma-Like Medium with dialyzed fetal bovine serum (HPLM+ds) (AID 1963879)", "conditions": "ATP luminescence, 48 h; Potency: viability; series mostly up to 45.8 µM", "method_in_brief": "as §1"}, "[4]": {"test": "Quantitative highthroughput screen to assess conditional lethalithy of P12 Ichikawa cells grown in RPMI1640 with dialyzed fetal bovine serum (RPMI+ds) (AID 1963880)", "conditions": "ATP luminescence, 48 h; Potency: P12-Ichikawa viability; series mostly up to 45.8 µM", "method_in_brief": "as §1"}, "[5]": {"test": "Quantitative highthroughput screen to assess conditional lethalithy of P12 Ichikawa cells grown in RPMI1640 with untreated serum (RPMI+s) (AID 1963881)", "conditions": "ATP luminescence, 48 h; Potency: viability; series mostly up to 45.8 µM", "method_in_brief": "as §1"}, "[6]": {"test": "Quantitative highthroughput screen to assess conditional lethalithy of SEM cells grown in RPMI1640 with dialyzed fetal bovine serum (RPMI+ds) (AID 1963884)", "conditions": "SEM B-ALL cells, RPMI+dialyzed FBS, CellTiter-Glo viability, 48 h; series mostly up to 45.8 µM", "method_in_brief": "as §1"}, "[7]": {"test": "Cellular viability qHTS for adrenocortical cancer (ACC) cell line SW-13 (AID 1963989)", "conditions": "SW-13 ACC cells viability, CellTiter-Glo, 48 h; activity (max response): hits give low values", "method_in_brief": "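48 h treatment, SW-13 in ITS/DMEM serum-free; doses up to 46 uM; readout CellTiter-Glo luminescence; curve fit four-parameter logistic.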"}, "[8]": {"test": "Cellular viability qHTS for adrenocortical cancer (ACC) cell line NCI-H295R (AID 1963990)", "conditions": "CellTiter-Glo ATP luminescence, 48 h; series mostly up to 46.1 µM", "method_in_brief": "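Compound titrations (up to 46 uM final) are applied to NCI-H295R cultures for 48 h at 37C. Viable cell number is estimated by CellTiter-Glo signal, normalised to DMSO and doxorubicin controls.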"}, "[9]": {"test": "Quantitative highthroughput screen to assess conditional lethalithy of SEM cells grown in Human Plasma-Like Medium with dialyzed fetal bovine serum (HPLM+ds) (AID 1963882)", "conditions": "SEM B-ALL cells in HPLM+ds, CellTiter-Glo viability, 48 h; series mostly up to 45.8 µM", "method_in_brief": "as §1"}, "[10]": {"test": "Quantitative highthroughput screen to assess conditional lethalithy of NOMO1 cells grown in Human Plasma-Like Medium with dialyzed fetal bovine serum (HPLM+ds) (AID 1963878)", "conditions": "NOMO1 AML cells in HPLM+ds, CellTiter-Glo viability, 48 h; series mostly up to 45.8 µM", "method_in_brief": "as §1"}},
  "note": "Where “and” joins values, the source holds several entries; their conditions need not be identical. Equal entries are not always repeated. Results filed as inconclusive are left out. A number with no mark means an inactive call. Calls of active or inactive are those of the source. Calls follow the shape of the dose curve; as a rule, active = well fitted curve in the direction sought with a large enough effect; inconclusive = small, poorly fitted or top-dose-only effect, or another doubt; inactive = no such curve, though single readings can be large; an effect the other way counts as inactive or inconclusive. For activity (max response) in this document: % is scaled to controls: 0 for no effect and ±100 for the full control effect. For activity (max response) in this document: nearly all actives have a fitted effect of over 65% in size.",
  "data": [
    {"smiles": "CO[C@@H]1C[C@H](O[C@H]2CC[C@@]3(C)C(CCC4C3CC[C@]3(C)[C@@H](C5=CC(=O)OC5)[C@@H](OC(C)=O)CC43O)C2)O[C@H](C)[C@@H]1O[C@H]1O[C@H](CO[C@@H]2O[C@H](CO)[C@@H](O)[C@H](O)[C@H]2O)[C@@H](O)[C@H](O)[C@H]1O", "note": "(some centres not stated)", "values": [
      {"measurement": "Potency", "setting": "[1]", "value": "155 nM (active)"}
    ]},
    {"smiles": "C[C@H]1O[C@@H](O[C@H]2CC[C@]3(CO)C4CC[C@]5(C)[C@@H](C6=CC(=O)OC6)CC[C@]5(O)[C@@H]4CC[C@H]3C2)[C@H](O)[C@H](O)[C@@H]1O[C@@H]1O[C@H](CO)[C@@H](O)[C@H](O)[C@H]1O", "note": "(some centres not stated)", "values": [
      {"measurement": "Potency", "setting": "[1]", "value": "544 nM (active)"}
    ]},
    {"smiles": "CCCCn1cc(C(=O)c2cccc3ccccc23)c2ccccc21", "values": [
      {"measurement": "Potency", "setting": "[1]", "value": "18400 nM (active)"}
    ]},
    {"smiles": "CNc1ccc2oc(C[C@H]3O[C@@]4(CC[C@H]3C)O[C@H](C(C)C(=O)c3ccc[nH]3)[C@H](C)C[C@H]4C)nc2c1C(=O)O", "note": "(some centres not stated)", "values": [
      {"measurement": "Potency", "setting": "[1]", "value": "4610 nM (active)"}
    ]},
    {"smiles": "O=C(O)C(=O)c1cn(Cc2ccccc2)c2ccc(-c3ccc(OC(F)(F)F)cc3)cc12", "values": [
      {"measurement": "Potency", "setting": "[1]", "value": "20600 nM (active)"},
      {"measurement": "Potency", "setting": "[2]", "value": "inactive"},
      {"measurement": "Potency", "setting": "[3]", "value": "inactive"},
      {"measurement": "Potency", "setting": "[4]", "value": "inactive"},
      {"measurement": "Potency", "setting": "[5]", "value": "inactive"}
    ]},
    {"smiles": "O=C1NC(=O)c2c1c1c3ccccc3n3c1c1c2c2ccccc2n1C1CCC3O1", "values": [
      {"measurement": "Potency", "setting": "[1]", "value": "16.4 nM (active)"}
    ]},
    {"smiles": "Cn1cc(C2=C(c3cn(C4CCN(Cc5ccccn5)CC4)c4ccccc34)C(=O)NC2=O)c2ccccc21", "values": [
      {"measurement": "Potency", "setting": "[1]", "value": "5250 nM (active)"},
      {"measurement": "Potency", "setting": "[3]", "value": "inactive"},
      {"measurement": "Potency", "setting": "[4]", "value": "inactive"},
      {"measurement": "Potency", "setting": "[5]", "value": "inactive"},
      {"measurement": "Potency", "setting": "[6]", "value": "5900 nM (active)"},
      {"measurement": "activity (max response)", "setting": "[7]", "value": "-7.67% and -14.7%"},
      {"measurement": "Potency", "setting": "[8]", "value": "inactive"}
    ]},
    {"smiles": "CC(C)[C@H]1C(=O)N[C@H](CO)Cc2c[nH]c3cccc(c23)N1C", "values": [
      {"measurement": "Potency", "setting": "[1]", "value": "288 nM (active)"},
      {"measurement": "Potency", "setting": "[4]", "value": "418 nM (active)"},
      {"measurement": "Potency", "setting": "[5]", "value": "372 nM (active)"},
      {"measurement": "Potency", "setting": "[9]", "value": "inactive"},
      {"measurement": "Potency", "setting": "[6]", "value": "inactive"},
      {"measurement": "activity (max response)", "setting": "[7]", "value": -2.75, "unit": "%"},
      {"measurement": "Potency", "setting": "[8]", "value": "inactive"}
    ]},
    {"smiles": "c1cc2c(c(N3CCNCC3)c1)OCCO2", "values": [
      {"measurement": "Potency", "setting": "[1]", "value": "inactive"},
      {"measurement": "activity (max response)", "setting": "[7]", "value": -0.802, "unit": "%"}
    ]},
    {"smiles": "CC1=C(O)C(=O)C=C2C1=CC=C1[C@@]2(C)CC[C@@]2(C)[C@@H]3C[C@](C)(C(=O)O)CC[C@]3(C)CC[C@]12C", "values": [
      {"measurement": "Potency", "setting": "[1]", "value": "468 nM (active)"},
      {"measurement": "Potency", "setting": "[10]", "value": "2960 nM (active)"},
      {"measurement": "Potency", "setting": "[3]", "value": "5900 nM (active)"},
      {"measurement": "Potency", "setting": "[4]", "value": "2640 nM (active)"},
      {"measurement": "Potency", "setting": "[7]", "value": "4470 nM (active)"},
      {"measurement": "Potency", "setting": "[8]", "value": "6310 nM (active)"}
    ]}
  ]
}
